# Results reported in ChEMBL document CHEMBL3988442, “University of Dundee, Small-Polar-MMV Screening Library” (2021).
# For some of these results: Entries with a potency or affinity are not part of this list.
# Legend:
# Set-up in all cases: scale not given: direction of the effect not stated beside the values
# [1] = target: Protein translocase subunit SecA (Escherichia coli (strain K12)) (UniProt P10408); assay: Assay to Identify E. coli SecA ATPase Inhibitors; assay type: functional; details: 30 µM
# Chain of Protein translocase subunit SecA (Escherichia coli (strain K12)) (P10408 whole entry): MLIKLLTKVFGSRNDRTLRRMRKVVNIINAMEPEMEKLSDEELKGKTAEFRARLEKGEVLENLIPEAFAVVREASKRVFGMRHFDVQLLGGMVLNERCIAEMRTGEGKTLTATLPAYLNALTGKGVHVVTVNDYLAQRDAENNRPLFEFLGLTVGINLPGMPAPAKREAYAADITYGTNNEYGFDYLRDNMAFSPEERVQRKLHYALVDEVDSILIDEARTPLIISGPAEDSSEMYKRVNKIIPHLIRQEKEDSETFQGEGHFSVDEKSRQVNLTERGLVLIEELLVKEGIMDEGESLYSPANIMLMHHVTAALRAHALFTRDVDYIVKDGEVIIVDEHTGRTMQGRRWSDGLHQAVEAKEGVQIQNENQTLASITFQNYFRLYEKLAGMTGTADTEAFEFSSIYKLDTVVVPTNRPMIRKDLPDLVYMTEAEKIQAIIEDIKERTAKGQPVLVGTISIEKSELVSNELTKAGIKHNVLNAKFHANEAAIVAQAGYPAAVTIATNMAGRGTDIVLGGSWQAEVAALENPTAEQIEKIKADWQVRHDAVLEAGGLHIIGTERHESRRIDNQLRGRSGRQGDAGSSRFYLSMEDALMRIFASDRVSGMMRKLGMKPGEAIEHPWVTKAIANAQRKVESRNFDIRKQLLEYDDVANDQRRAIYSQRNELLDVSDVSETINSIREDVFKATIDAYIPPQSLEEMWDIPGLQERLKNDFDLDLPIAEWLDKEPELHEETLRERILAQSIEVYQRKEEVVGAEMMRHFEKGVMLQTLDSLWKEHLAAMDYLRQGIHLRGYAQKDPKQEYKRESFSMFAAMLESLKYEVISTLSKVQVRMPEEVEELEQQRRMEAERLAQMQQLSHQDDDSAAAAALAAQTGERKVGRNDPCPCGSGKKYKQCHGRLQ
# [2] = target: T1, Ubiquitin-activating enzyme e1, putative (Leishmania donovani (strain BPK282A1)) (UniProt E9BSI1); assay: Leishmania donovani Ubiquitin Activating Enzyme (LdE1); assay type: functional; details: 30 µM
# T1 sequence (whole entry): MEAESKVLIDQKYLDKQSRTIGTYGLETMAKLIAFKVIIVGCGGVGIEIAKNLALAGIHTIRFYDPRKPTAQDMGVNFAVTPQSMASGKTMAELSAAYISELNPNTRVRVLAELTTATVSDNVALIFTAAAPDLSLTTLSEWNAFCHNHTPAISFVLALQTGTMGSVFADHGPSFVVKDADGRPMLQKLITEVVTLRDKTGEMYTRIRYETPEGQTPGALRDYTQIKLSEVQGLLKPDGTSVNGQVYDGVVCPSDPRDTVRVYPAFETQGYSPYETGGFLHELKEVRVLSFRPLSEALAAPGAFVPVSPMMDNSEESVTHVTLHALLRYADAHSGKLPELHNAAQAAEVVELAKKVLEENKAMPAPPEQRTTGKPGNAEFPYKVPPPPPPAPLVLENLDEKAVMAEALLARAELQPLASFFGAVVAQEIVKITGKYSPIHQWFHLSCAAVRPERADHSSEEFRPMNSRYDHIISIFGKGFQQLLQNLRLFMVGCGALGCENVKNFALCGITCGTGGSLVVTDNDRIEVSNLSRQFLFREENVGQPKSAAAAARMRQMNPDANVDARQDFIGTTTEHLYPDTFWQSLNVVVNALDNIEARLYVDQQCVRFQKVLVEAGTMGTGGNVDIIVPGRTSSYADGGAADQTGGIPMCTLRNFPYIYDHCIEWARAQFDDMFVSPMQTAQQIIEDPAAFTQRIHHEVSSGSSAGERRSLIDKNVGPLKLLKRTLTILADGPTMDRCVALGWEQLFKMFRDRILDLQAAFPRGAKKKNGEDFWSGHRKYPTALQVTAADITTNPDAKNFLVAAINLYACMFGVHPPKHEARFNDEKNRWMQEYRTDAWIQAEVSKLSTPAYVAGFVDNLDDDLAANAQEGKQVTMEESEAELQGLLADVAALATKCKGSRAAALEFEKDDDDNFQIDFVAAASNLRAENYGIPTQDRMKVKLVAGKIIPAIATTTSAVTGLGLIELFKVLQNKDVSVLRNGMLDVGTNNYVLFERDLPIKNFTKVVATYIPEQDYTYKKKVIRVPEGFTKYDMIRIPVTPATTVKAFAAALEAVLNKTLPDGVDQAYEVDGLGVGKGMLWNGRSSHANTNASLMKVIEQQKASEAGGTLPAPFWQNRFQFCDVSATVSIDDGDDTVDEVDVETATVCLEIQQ
# [3] = target: AMP-activated protein kinase, AMPK (Homo sapiens) (UniProt P54646+O43741+P54619+Q9UGJ0+Q9Y478+Q13131+Q9UGI9); assay: AMP-dependent Kinase enzyme assay. An in vitro enzyme assay that detects ADP turnover that is directly proportional to AMPK activity. This uses naive AMPK that is activated during the assay with MK-8722; assay type: functional; details: 30 µM
# [4] = target: Sialic acid-binding Ig-like lectin 9 (Homo sapiens) (UniProt Q9Y336); assay: Hs-Siglec9 ALPHAscreen SOP 20170721; details: 10 µM
# Chain of Sialic acid-binding Ig-like lectin 9 (Homo sapiens) (Q9Y336 whole entry): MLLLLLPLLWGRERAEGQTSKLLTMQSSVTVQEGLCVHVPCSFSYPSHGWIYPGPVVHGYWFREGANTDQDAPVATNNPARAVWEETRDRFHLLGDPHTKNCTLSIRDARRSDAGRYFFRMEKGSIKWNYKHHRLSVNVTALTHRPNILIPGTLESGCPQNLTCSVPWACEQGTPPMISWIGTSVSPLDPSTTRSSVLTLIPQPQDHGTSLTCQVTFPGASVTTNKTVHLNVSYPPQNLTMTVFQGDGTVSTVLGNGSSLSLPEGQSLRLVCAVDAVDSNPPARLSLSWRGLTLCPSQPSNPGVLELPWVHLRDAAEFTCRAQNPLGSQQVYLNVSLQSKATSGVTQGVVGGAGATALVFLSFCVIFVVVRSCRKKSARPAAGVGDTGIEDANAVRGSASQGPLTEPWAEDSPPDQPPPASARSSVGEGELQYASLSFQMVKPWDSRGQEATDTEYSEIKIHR
# Trypanosoma cruzi = assay: Trypanosoma cruzi phosphomannomutase and mannose-1-phosphate guanylyltransferase assay; assay type: functional; details: 10 µM
# [5] = target: T2, Arginase-2, mitochondrial (Homo sapiens) (UniProt P78540); assay: in vitro enzyme assay to detect the production of urea directly proportional to the activity of Arginase II; assay type: functional; details: 33.3 µM; also: in the data most compounds retested in dose-response had high values
# T2 sequence (whole entry): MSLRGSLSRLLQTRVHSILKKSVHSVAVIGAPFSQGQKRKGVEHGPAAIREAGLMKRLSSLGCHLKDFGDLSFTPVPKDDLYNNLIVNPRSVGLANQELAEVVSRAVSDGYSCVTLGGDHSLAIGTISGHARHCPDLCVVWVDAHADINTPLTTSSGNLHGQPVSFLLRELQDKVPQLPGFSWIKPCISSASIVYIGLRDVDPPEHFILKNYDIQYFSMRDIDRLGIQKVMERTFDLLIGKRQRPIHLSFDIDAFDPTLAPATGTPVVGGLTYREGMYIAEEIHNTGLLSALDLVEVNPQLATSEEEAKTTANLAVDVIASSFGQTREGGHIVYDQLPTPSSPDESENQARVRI
# [6] = target: T3, Proteasome subunit beta (Trypanosoma cruzi) (UniProt O96673); assay: Trypanosoma cruzi proteasome chymotrypsin-like activity (TcProtChymo) assay.; also: in the data most compounds retested in dose-response had high values; assay type: functional; details: 9.37 µM
# T3 sequence (whole entry): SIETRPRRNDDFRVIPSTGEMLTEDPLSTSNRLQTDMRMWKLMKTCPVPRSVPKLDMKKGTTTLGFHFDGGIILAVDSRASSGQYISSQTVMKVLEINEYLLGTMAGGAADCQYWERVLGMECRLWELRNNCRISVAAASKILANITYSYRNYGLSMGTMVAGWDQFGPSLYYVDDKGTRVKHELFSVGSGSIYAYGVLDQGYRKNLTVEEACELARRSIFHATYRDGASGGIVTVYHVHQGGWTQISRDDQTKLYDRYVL
# Homo sapiens = organism: Homo sapiens; assay: To identify inhibition of the IFN signalling (Jak-Stat) pathway via expression of an eGFP reporter gene under the control of an IFN-stimulated response element (ISRE) containing MxA promoter.; assay type: functional; details: 30 µM
# [7] = target: T4, Tyrosyl-tRNA synthetase, putative (Trypanosoma cruzi (strain CL Brener)) (UniProt Q4DSP6); assay: Trypanosoma cruzi tyrosyl tRNA synthetase (TcYRS) _High Tyrosine SOP; assay type: functional; details: 30 µM; also: in the data most compounds retested in dose-response had high values
# T4 sequence (whole entry): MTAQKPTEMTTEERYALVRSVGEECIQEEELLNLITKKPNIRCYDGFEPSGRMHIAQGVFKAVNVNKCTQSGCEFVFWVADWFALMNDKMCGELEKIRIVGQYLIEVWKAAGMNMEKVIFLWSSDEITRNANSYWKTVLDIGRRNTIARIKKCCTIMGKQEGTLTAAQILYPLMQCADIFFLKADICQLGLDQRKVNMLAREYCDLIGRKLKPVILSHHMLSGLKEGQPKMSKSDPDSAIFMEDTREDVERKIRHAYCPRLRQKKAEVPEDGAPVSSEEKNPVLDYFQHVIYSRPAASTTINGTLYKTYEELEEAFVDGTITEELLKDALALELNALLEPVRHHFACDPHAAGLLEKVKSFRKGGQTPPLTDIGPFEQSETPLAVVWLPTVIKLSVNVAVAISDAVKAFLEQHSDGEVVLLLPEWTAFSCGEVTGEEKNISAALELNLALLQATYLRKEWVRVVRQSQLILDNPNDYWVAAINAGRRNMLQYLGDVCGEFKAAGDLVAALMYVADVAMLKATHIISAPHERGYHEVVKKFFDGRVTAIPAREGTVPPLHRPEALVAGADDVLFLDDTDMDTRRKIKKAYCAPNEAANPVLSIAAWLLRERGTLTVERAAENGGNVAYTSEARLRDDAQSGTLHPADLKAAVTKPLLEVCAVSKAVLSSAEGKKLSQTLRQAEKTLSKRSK
# [8] = target: T4, Tyrosyl-tRNA synthetase, putative (Trypanosoma cruzi (strain CL Brener)); assay: Trypanosoma cruzi tyrosyl tRNA synthetase (TcYRS) SOP; assay type: functional; details: 30 µM
# [9] = target: Chromo domain-containing protein 1 (Saccharomyces cerevisiae (strain ATCC 204508 / S288c) (Baker's yeast)) (UniProt P32657); assay: ScCHD-1 Enzyme Inhibition Assay; assay type: functional; details: 30 µM; also: in the data most compounds retested in dose-response had high values
# Chain of Chromo domain-containing protein 1 (Saccharomyces cerevisiae (strain ATCC 204508 / S288c) (Baker's yeast)) (P32657 whole entry, the tested form may be a part): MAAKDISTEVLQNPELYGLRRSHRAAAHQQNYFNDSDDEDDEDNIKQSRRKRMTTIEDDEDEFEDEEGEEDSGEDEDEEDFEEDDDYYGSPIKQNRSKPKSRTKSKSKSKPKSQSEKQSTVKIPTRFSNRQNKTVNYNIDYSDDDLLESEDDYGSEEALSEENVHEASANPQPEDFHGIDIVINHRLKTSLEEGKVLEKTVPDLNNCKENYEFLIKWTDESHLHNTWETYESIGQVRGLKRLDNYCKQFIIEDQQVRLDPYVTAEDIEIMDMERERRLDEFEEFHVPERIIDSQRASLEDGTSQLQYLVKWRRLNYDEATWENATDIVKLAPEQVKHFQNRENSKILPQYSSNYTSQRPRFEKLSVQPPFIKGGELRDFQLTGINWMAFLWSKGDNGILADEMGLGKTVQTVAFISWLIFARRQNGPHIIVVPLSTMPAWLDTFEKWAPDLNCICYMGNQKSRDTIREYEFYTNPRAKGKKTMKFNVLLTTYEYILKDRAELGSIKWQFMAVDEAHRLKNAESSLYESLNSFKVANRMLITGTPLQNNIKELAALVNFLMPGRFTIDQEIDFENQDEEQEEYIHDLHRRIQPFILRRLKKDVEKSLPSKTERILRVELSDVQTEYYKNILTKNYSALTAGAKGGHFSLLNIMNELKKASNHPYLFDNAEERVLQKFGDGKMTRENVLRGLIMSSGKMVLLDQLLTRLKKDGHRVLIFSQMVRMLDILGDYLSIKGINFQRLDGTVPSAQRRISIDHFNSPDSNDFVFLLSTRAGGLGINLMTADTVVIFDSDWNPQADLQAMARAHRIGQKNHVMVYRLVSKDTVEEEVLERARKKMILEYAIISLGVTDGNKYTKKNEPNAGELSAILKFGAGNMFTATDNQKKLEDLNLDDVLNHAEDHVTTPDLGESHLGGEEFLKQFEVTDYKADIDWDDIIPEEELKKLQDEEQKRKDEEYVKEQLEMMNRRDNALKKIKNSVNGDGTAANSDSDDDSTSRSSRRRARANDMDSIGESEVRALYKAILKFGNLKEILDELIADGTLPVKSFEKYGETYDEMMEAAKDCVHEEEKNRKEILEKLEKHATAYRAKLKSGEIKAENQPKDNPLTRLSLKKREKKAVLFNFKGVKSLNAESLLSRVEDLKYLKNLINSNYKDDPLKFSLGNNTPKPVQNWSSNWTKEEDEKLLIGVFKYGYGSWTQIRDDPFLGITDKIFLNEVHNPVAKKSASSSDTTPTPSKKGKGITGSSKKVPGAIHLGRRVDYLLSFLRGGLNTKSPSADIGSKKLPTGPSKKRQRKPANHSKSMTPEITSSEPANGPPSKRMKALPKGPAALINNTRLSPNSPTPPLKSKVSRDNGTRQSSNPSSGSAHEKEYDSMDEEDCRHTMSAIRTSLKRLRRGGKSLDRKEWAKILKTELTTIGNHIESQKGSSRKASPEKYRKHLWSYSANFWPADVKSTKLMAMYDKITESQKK
SMILES,Percent Effect [1] [%],Percent Effect [2] [%],Percent Effect [3] [%],Percent Effect [4] [%],Percent Effect (Trypanosoma cruzi) [%],Percent Effect [5] [%],Percent Effect [6] [%],Percent Effect (Homo sapiens) [%],Percent Effect [7] [%],Percent Effect [8] [%],Percent Effect [9] [%]
CS(=O)(=O)N1CCCCCC1C1CCN(c2ncccc2C#N)CC1 (stereo unspecified),-0.308,-5.26,9.82,3.04,6.58,0,-0.668,-7.75,0.49,0,2.11
CC(C)Nc1ncnc2c1CCN(C(=O)c1ccncc1F)CC2,-4.14,8.11,0.552,-7.16,-6.35,-2.87,17.2,4.19,3.24,10.3,-3.13
Cc1cc(C)cc(C2(C(=O)N3CCCC(n4cncn4)C3)CC2)c1 (stereo unspecified),-0.118,16.2,3.34,-6.31,-3.44,2.4,7.36,12.7,6.93,18.3,-6.26
Cn1ccnc1CN1CCC2(COCCN(Cc3ccsc3)C2)C1 (stereo unspecified),-3.36,13,-5.28,12.1,6,-11,12.2,-9.92,9.68,21,-6.67
O=c1ccc(-c2ccccc2F)nn1CCN1CCCS1(=O)=O,-6.51,13.5,-4.96,22.3,6.16,3.72,1.29,-2.29,1.07,8.64,-10.9
O=C(NCc1ccccn1)NC1CCOc2ccccc21 (stereo unspecified),-4.23,24.3,-0.78,9.97,9.19,1.29,9.52,12,9.9,28.1,-5.33
Cc1nc(N2CCOCC2)nc2c1CN(C(=O)Cc1ccccn1)CC2,1.23,0,3.27,5.25,0.688,4.14,2.66,-4.9,3.23,-1.24,0.916
COCc1cnc2n1CCN(C(=O)C1=CCCCC1)C2C (stereo unspecified),2.94,17.3,-3.72,-2.8,-1.77,-16.7,15.5,33,3.17,12.8,-8.38
CNC(=O)c1ccc(C(=O)N2CCCC(n3cc(C)cn3)C2)cn1 (stereo unspecified),-7.4,26,-0.148,5.41,9.18,3.56,12,26.2,9.71,26.8,-11.2
CCOc1ccccc1C(CC(=O)Nc1ccccc1F)NC(C)=O (stereo unspecified),-4.23,10.5,0.587,13.4,2.82,-1.92,-4.18,-32.5,3.43,9.76,-4.56
Cn1cc(-c2ncnc3c2CCN(C(=O)N2CCOCC2)CC3)cn1,-2.9,0,-3.79,15.2,3.03,1.24,9.53,-0.161,1.07,8.64,-11.6
